Laboratory results from PMC4336329 (PLoS ONE, 2015).
Hit rate of the full screen: of about 310,000 compounds, about 14,000 (4.5%) showed an effect of 50% or more. Effects have a minus sign here. This is one part of a sample in which strong results are shown more often than they occur.

These molecules were tested against human ether-à-go-go-related gene (hERG) potassium channel (human, UniProt Q12809) (assay: primary screen, population patch clamp on CHO cells stably expressing hERG; higher = less effect of the substance).
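Also: peak tail current of the secondary pulse compared with the same well before compound.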

Sequence of human ether-à-go-go-related gene (hERG) potassium channel (Q12809 whole entry, looked up): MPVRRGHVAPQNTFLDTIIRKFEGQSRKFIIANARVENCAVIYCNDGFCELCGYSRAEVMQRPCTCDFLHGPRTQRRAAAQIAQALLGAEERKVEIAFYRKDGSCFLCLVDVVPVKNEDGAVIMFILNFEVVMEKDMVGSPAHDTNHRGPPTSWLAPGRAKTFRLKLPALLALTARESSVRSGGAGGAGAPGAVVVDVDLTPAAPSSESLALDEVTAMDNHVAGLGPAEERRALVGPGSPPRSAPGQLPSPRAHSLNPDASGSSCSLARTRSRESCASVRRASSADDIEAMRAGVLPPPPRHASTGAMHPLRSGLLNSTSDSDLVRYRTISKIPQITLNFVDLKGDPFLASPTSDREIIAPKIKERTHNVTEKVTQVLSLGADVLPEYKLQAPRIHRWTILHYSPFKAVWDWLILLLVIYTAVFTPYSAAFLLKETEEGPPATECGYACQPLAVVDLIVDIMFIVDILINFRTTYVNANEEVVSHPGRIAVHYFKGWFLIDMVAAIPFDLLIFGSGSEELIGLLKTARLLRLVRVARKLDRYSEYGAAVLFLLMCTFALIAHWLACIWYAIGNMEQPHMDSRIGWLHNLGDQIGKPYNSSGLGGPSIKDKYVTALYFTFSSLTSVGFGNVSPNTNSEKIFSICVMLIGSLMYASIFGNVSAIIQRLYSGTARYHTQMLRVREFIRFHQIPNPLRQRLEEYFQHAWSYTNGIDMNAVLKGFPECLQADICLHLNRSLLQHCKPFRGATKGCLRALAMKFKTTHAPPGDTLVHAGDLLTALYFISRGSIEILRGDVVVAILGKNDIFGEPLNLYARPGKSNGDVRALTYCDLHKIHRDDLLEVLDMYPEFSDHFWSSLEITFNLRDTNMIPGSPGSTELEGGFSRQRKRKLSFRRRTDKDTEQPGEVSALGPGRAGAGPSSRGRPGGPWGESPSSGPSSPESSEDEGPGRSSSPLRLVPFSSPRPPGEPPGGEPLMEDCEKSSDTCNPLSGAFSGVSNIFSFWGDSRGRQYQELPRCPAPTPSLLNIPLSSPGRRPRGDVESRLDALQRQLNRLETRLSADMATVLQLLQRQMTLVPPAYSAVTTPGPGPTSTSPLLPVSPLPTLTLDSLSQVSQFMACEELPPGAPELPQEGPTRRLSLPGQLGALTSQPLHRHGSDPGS

| SMILES | hERG current change (%, negative = inhibition) at 10uM [%] |
| --- | --- |
| CC(C)(C)c1ccc(OCC(=O)Nc2ccncc2)cc1 | 8.71 |
| CN(C)S(=O)(=O)c1cc(NC2CC(=O)N(c3ccc(F)cc3)C2=O)ccc1Cl (stereo not drawn) | -51.1 |
| Cc1oc(-c2ccc(Cl)cc2)nc1CS(=O)CC(=O)NC1CC1 (stereo not drawn) | 8.75 |
| CCN(CC)S(=O)(=O)c1cccc(-c2nnc(SCC(=O)NC)n2N)c1 | 8.5 |
| O=C(CSc1nnc(SCc2ccccc2)s1)N/N=C/C=C\c1ccco1 | 9.17 |
| Cn1c2ccccc2c2cnn(CC(=O)N3CCCCC3)c(=O)c21 | -10.4 |
| CCOC(=O)Cc1csc(NC(=O)Cc2ccc(Cl)cc2)n1 | -15.1 |
| CCc1cc(=O)oc2cc(C)cc(OC(C)C(=O)NCc3ccncc3)c12 (stereo not drawn) | -56.8 |
| COc1ccc(C(CNC(=O)C(CC(C)C)NS(=O)(=O)c2ccc(C)cc2)N2CCOCC2)cc1 (stereo not drawn) | -3.25 |
| Cc1ccc(OCc2n[nH]c(=S)n2C2CCCCC2)cc1 | 21 |
| Nc1nonc1C(=O)NCCNC(=O)c1cccs1 | -58.7 |
| COc1ccc(CN2CCN(Cc3ccc(OC)c(OC)c3OC)CC2)cc1.O=C(O)C(=O)O | -41.3 |
| O=C(NCc1nc2ccccc2[nH]1)C1=C[C@@H](c2ccc(Br)cc2)C[C@@H](OCCCCO)O1 | -65.9 |
| O=c1[nH]c(=O)n(CCC2=CCCCC2)c(O)c1/C=N/Nc1ccccc1 | 14.8 |
| O=C(CCc1ccccc1)NCc1ccccc1 | -8.04 |
| CCOC(=O)C1CCCN(c2nc3ccccc3nc2C(C#N)C(=O)OCC)C1 (stereo not drawn) | -14 |
| CCc1cc(=O)oc2cc(C)cc(OCC(=O)NC3CCN(Cc4ccccc4)CC3)c12 | -36 |
| COc1ccc(C(=O)N/N=C/c2ccc(OC)c(COc3ccc(F)cc3F)c2)cc1 | 3.74 |
| Cc1c(CC(=O)NCCCCCC(=O)O)c(=O)oc2cc3c(cc12)CCC(C)(C)O3 | 9.83 |
| Cc1ccc(NC(=O)N(C2=NCC(C)S2)c2ccccc2)cc1 (stereo not drawn) | 16.3 |
| N#Cc1nc(COc2cccc(Cl)c2)oc1N1CCN(c2ccccc2)CC1 | -4.18 |
| CC1CCN(C(=O)CCc2ccc(S(=O)(=O)NC(C)(C)C)cc2)CC1 | -5.31 |
| COc1ccc(OCC(=O)N2CCc3c([nH]c4ccccc34)C2c2ccccn2)cc1 (stereo not drawn) | 21.4 |
| CC1CCC(NC(=O)COC(=O)c2ccco2)CC1 (stereo not drawn) | 7.07 |
